From ChEMBL document CHEMBL1157539, “Thousands of chemical starting points for antimalarial lead identification” (Nature, 2010) come the findings set out here.

The Inhibition is how much of the control response was suppressed. Low readings indicate little suppression, high ones strong suppression.

The first test deals with Plasmodium falciparum. The experiment in a line: GSK_TCMDC: Inhibition of Plasmodium falciparum 3D7 in whole red blood cells, using parasite LDH activity as an index of growth. Test compounds present at 2uM. The format is functional.
For the compound `N#Cc1cc(C(=O)c2cc(Br)ccc2O)cn(-c2cc(Cl)cc(Cl)c2)c1=O`, the Inhibition was found to be 98%. As for `O=C(O)C(F)(F)F.c1ccc2[nH]c(-c3ccc(-c4ccc(CNCC5CCCO5)cc4)s3)nc2c1` (stereo unspecified), the Inhibition came out at 100%. The same measure, in the same setting: then `Br.NCC(=O)NC12CC3CC(CC(C3)C1)C2`, with 87%; and `Cc1ccc(S(=O)(=O)n2cc(-c3ccnc(N)c3)c3cc(Br)cnc32)cc1`, with 98%.

The subject of another test is Plasmodium falciparum. The test is described as follows: GSK_TCMDC: Inhibition of Plasmodium falciparum Dd2 in whole red blood cells, using parasite LDH activity as an index of growth. Test compounds present at 2uM. The format is functional.
`CC(C)c1ccc(CN2CCC(CNC(=O)c3cc(-c4ccccc4F)cs3)C2)cc1.O=C(O)C(F)(F)F` (stereo unspecified) returned an Inhibition of 29%.

Take `CC(=O)Nc1ccc(S(=O)(=O)N2CCN(c3nc(NC4CCCC4)c4ccccc4n3)CC2)cc1`: the Inhibition is listed as 2%. Still for that read-out and setting: in the case of `Cc1ccc2[nH]c(-c3cc(-c4cccc(C#N)c4)cnc3N)nc2c1.O=C(O)C(F)(F)F` it was 99%; in that of `O=C(Nc1nc2cc(S(=O)(=O)NCCc3ccc(F)cc3)ccc2n1CCCn1ccnc1)c1ccc(Cl)cc1.O=C(O)C(F)(F)F`, 55%. On the same count and under the same terms, in the case of `CN(C(=O)c1cc2c(-c3cncnc3)cccc2[nH]1)c1ccccc1` it was 99%; in that of `CCc1nonc1NC(=O)c1oc2c(C)c(C)ccc2c1C`, 64%; in that of `CN1CCC(NC(=O)c2cccc(Nc3cc(Nc4cccc(Br)c4)ncn3)c2)CC1`, 6%. The compound `COc1cc(NC(=O)c2cccs2)c(C(=O)NCc2ccc(C)cc2)cc1OC` gave an Inhibition of 88%. Same read-out and setting: then `COC(=O)c1cccc(CNCc2cccc(-c3cccc(-c4nc5cc(F)ccc5[nH]4)c3)c2)c1.O=C(O)C(F)(F)F`, with 52%. `Clc1ccccc1C=NN=c1cc[nH]c2ccccc12` came in with an Inhibition of 50%. Same read-out and setting: then `CC(NC(C)c1cccc(Cl)c1)C(=O)Nc1cc(C(F)(F)F)ccc1N1CCOCC1` (stereo unspecified), with 33%. `Cc1cccc2nc(-c3ccc(-c4cccc(CN5CCC(CO)CC5)c4)s3)[nH]c12.O=C(O)C(F)(F)F` yielded an Inhibition of 61%. On to `Cc1ccc(C2(C)CN(CCCOc3cccc(-c4ccc(C(=O)NC(C)C)cc4)c3)CCO2)cc1` (stereo unspecified), for which the Inhibition amounted to 89%.

As to `Cc1ccc(NC(=O)c2ccc3nccnc3c2)cc1OC1CCN(Cc2ccc(F)cc2)CC1.O=C(O)C(F)(F)F`, the Inhibition worked out at 24%. `Cl.Clc1ccc(OCCC2CCN(CCCCCCN3CCCCC3)CC2)cc1Cl` had an Inhibition of 36%. On the same count and under the same terms, in the case of `CN(C)S(=O)(=O)c1ccc(N2C(=O)C3C(C2=O)C2(c4ccccc4)C(=O)C3(c3ccccc3)C(c3ccccc3)=C2c2ccccc2)cc1` (stereo unspecified) it was 63%; in that of `Nc1nccc2ccc(-c3ccc4ncccc4c3)cc12.O=C(O)C(F)(F)F`, 100%; in that of `O=C(O[C@@H]1CN[C@H](C#Cc2cc3c(Nc4ccc5c(cnn5Cc5ccccc5)c4)ncnc3s2)C1)N1CCCC1`, 87%.

As to `C=C[C@H]1CN(CCCCCCC)CC[C@H]1CC(O)Cc1ccnc2cc(O)c(OC)cc12.O=C(O)C(=O)O` (stereo partly specified), the Inhibition is reported as 59%. The same measure, in the same setting: in the case of `CCCNc1nc(NCc2c(C)cccc2C)nc(NC(C)(C)C)n1` it was 89%; in that of `COc1ccc(C(=O)C2CC2CN(C)CCC(O)c2ccc(Cl)c(Cl)c2)cc1` (stereo unspecified), 86%; in that of `COc1cc2nc(N3CCC(CNC(=O)c4ccc(-c5ccc(C(F)(F)F)cc5)cc4)CC3)nc(N)c2cc1OC`, 100%. As to `CCc1c(C)nc(-n2nc(C)cc2NC(=O)c2ccc(OC)cc2OC)[nH]c1=O`, the Inhibition is reported as 57%.

Turning to `Cc1ccc2cc(NCCCCCCCCON3C(N)=NC(N)=NC34CCCCC4)ccc2n1`, the Inhibition worked out at 80%.

As for `Cc1cccc2nc(-c3ccc(-c4cccc(CN5CCCC(O)C5)c4)s3)[nH]c12.O=C(O)C(F)(F)F` (stereo unspecified), the Inhibition was 18%. The same measure, in the same setting: in the case of `Cc1nc(C(C)Nc2nncc(-c3ccc(Cl)cc3)n2)cs1` (stereo unspecified) it was 55%. On the same count and under the same terms, in the case of `O=C(NCCc1ccccc1)N(Cc1cccc(-c2ccc(CNCc3ccc4c(c3)OCO4)cc2)c1)C1CCN(Cc2ccccc2)CC1.O=C(O)C(F)(F)F` it was 70%; in that of `Cl.N=C(N)NN=Cc1cc([N+](=O)[O-])ccc1Sc1ccccc1CO`, 0%; in that of `Cc1cccc2nc(-c3cccc(-c4cccc(CNCC5CCCO5)c4)c3)[nH]c12.O=C(O)C(F)(F)F` (stereo unspecified), 99%. `COc1ccc(-c2cccc(NC(=O)c3ccc(C#N)cc3)c2)cc1CN1CCN(C)CC1.O=C(O)C(F)(F)F` registered an Inhibition of 2%. On the same count and under the same terms, in the case of `CCc1c[nH]c2c(N3CCCS3(=O)=O)cc(C(=O)N[C@@H](Cc3ccccc3)[C@H](O)CNC3CCCCC3)cc12.O=CO` it was 89%; in that of `COc1ccc(CN(C)CCOc2ccc(NC(=O)c3cccc4c(=O)c5cc(SC)ccc5[nH]c34)cc2)cc1OC`, 98%.
